Data taken from the supplement of paper PMC7156485.
“And” between values parts separate entries of the source, which are not always exact repeats. Equal values may be shown once. ± gives the standard deviation of the averaged measurements.

Test system: HCC1569
Experiment: cell number relative to DMSO (% of DMSO); higher = more cells (less growth inhibition / toxicity)
Conditions: concentration: 10 µM; 24 h
How it was run: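 HCC1569 and TDF cells (800 per well, 384-well plates, RPMI with 10% FBS) were treated with compounds at 10 µM for 24 h at 37 °C, in triplicate. Cells were fixed in 3.7% formaldehyde and stained with a rabbit anti-H1.0 antibody, an AlexaFluor 647 secondary and DAPI; six fields per well were imaged at ×10. H1.0 nuclear intensity or cell number is expressed as percent of the plate DMSO control, taking the median of replicates. HCC1569 values were smoothed for positional effects.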
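Further: TDF denotes transformed human dermal fibroblasts of mesenchymal origin.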

SMILES	cell number
Nc1c2c(nc3ccccc13)CCCC2O.O=C(O)C=CC(=O)O (stereo not given) [Hydroxytacrine maleate]	104
CC1C(=O)OC2CC34C5CC(C(C)(C)C)C36C(OC(=O)C6O)OC4(C(=O)O5)C21O (stereo not given) [Ginkgolide A]	99.6 ± 1.2
O=P(O)(O)C(Cl)(Cl)P(=O)(O)O [Clodronic acid]	101
O=C([O-])CCCc1ccccc1.[Na+] [Sodium Phenylbutyrate]	103
CN(Cc1cc(Br)cc(Br)c1N)C1CCCCC1 [Bromhexine]	98.8
O=c1c(OC2OC(C(O)CO)C(O)C2O)c(-c2ccc(O)c(O)c2)oc2cc(O)cc(O)c12 (stereo not given) [Isoquercitrine]	103
CN(C)CCN(Cc1cccs1)c1ccccn1.Cl [Methapyrilene hydrochloride]	112
C=C1NC(=O)C2=C(CCSC2)N1	102
Nc1ccn(C2CCC(CO)O2)c(=O)n1 (stereo not given) ["2',3' - Dideoxycytidine"]	107
Nc1nc(=O)c2ncn(COC(CO)CO)c2[nH]1 [Ganciclovir]	105 ± 4
O=C1Nc2ccc(I)cc2C1=Cc1cc(Br)c(O)c(Br)c1	98.5 and 105
C[N+](C)(C)CCOC(N)=O [Carbamylcholine]	103
CC(N)(Cc1ccc(O)c(O)c1)C(=O)O [L-alpha-Methyl DOPA]	96.4
O=C(Nc1cccc(Nc2cc(Nc3cccc(C(F)(F)F)c3)ncn2)c1)C1CC1 [EGFR Inhibitor]	54.7
O=C1Nc2cc(Br)ccc2C1=C1N=c2ccccc2=C1NO [(2'Z,3'E)-6-Bromoindirubin-3'-oxime]	54.7
CCCC(CCC)C(=O)O [Valproic acid]	100
O=C(c1ccc2c(c1)OCCO2)N1CCCCC1	105
Nc1nc(Cl)nc2c1ncn2C1OC(COP(=O)([O-])OP(=O)([O-])OP(=O)([O-])[O-])C(O)C1O.[Na+].[Na+].[Na+].[Na+] (stereo not given) [2-Chloroadenosine triphosphate tetrasodium]	102
NS(=O)(=O)c1cc2c(cc1Cl)NC(C(Cl)Cl)NS2(=O)=O (stereo not given) [Trichloromethiazide]	106
C[N+](C)(C)C(Cc1c[nH]c(=S)[nH]1)C(=O)[O-] (stereo not given) [Ergothioneine]	100

SMILES	cell number
CC(C(=O)O)c1ccc2c(c1)Cc1cccnc1O2 (stereo not given) [Pranoprofen]	98.6
CCN(CC)CC(=O)Nc1c(C)cccc1C.Cl [Lidocaine hydrochloride]	97.3
CCN1CCCC1CNC(=O)c1c(O)c(Cl)cc(Cl)c1OC.O=C(O)C(O)C(O)C(=O)O [S(+)-Raclopride L-tartrate]	101
O=C(Nc1ncc(-c2cc(C(F)F)nn2-c2c(Cl)cccc2Cl)s1)C1CC1	52.3
COc1cc(C(=O)OCCC[NH+]2CCC[NH+](CCCOC(=O)c3cc(OC)c(OC)c(OC)c3)CC2)cc(OC)c1OC.[Cl-].[Cl-] [Dilazep hydrochloride]	94.8
CC(C)OC(=O)C(C)(C)Oc1ccc(C(=O)c2ccc(Cl)cc2)cc1 [Fenofibrate]	99.6 ± 2.2
CCOC(=O)C(CCc1ccccc1)NC(C)C(=O)N1Cc2ccccc2CC1C(=O)O (stereo not given) [Quinapril]	102
CCCCCCCCCCCCCCCC(=O)OC1C(SC)OC(C(NC(=O)C2CC(CCC)CN2C)C(C)Cl)C(O)C1O.Cl (stereo not given) [Clindamycin palmitate.HCl]	96.5
Cc1[nH]c2ccccc2c1C1=C(NCCc2ccc(F)cc2)C(=O)N(C)C1=O	82.4
c1ccc(-c2[nH]ncc2-c2ccnc3ccccc23)nc1 [TGF-b RI Kinase Inhibitor]	102
Cn1cc(C=C2C(=O)Nc3ccc(S(N)(=O)=O)cc32)c2ccccc21 [Syk Inhibitor]	84.1
O=C1c2c(O)cc(O)cc2OC(c2ccc(O)c(O)c2)C1O (single isomer, unassigned; (+)) [(+)-Taxifolin]	99.5
Cc1nc(C)c(C)nc1C [Tetramethylpyrazine]	106
CCCCCC=CCC=CCC=CCC=CCCCCCC(=O)O [7(Z), 10(Z), 13(Z), 16(Z)-Ocosatetraenoic Acid]	100
O=C(O)c1ccc(O)c2ncccc12 [8-hydroxy-5-quinolinecarboxylic acid]	102
CCNC(=O)C1OC(n2cnc3c(N)nc(NCCc4ccc(CCC(=O)O)cc4)nc32)C(O)C1O.Cl (stereo not given)	118
CCC1C(=O)OCC1Cc1cncn1C.Cl (stereo not given) [Pilocarpine.HCl]	102 ± 2.4
COc1ccccc1N1CCN(CCCCNS(=O)(=O)c2cccc3c(N(C)C)cccc23)CC1.O=C(O)C=CC(=O)O [Cortexolone maleate]	85.1
CCCC[C@@H](C=O)NC(=O)[C@H](CC(C)C)NC(=O)[C@H](CC(C)C)NC(C)=O	47.1
CN(C)c1ccc(C=C2C(=O)Nc3ccccc32)cc1	95.9 and 109 and 98.8
